FBW7 activator – human FBW7 E3 ligase activation, primary screen | Q969H0 | AlphaScreen FBW7–phospho-cyclin E peptide binding, activator screen | normalized activity (activation), % at 26.1 µM | hit rate 0.13% among 650,000 | AID 1259310; in the data active means normalized activity above about 1.9%;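 further: purified mutant Fbw7 with reduced substrate affinity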
MITF inh – human MITF inhibition, primary screen | AlphaScreen MITF homodimerization, bead proximity signal | inhibition, % at 2.6 µM | hit rate 0.91% among 650,000 | AID 1259374; in the data active means inhibition above about 50%;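 further: 0% = vehicle wells with protein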
Target sequence (O75030 whole entry, looked up): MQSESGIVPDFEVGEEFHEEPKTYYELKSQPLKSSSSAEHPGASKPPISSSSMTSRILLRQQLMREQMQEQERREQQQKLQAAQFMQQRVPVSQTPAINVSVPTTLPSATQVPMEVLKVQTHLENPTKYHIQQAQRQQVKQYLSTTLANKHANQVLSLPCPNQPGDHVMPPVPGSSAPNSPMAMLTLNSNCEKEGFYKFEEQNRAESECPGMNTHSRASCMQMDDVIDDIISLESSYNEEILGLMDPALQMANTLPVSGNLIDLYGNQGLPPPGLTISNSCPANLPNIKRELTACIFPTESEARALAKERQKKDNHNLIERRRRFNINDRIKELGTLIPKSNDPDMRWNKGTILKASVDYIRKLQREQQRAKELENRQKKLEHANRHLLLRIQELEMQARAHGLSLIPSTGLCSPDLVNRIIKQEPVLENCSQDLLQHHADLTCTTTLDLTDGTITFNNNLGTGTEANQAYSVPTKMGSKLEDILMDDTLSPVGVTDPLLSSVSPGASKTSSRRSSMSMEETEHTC
GPR151 ag – activators of human GPR151 | Q8TDV0 | PathHunter beta-arrestin GPR151 cells, luminescence | activation, % at 11.2 µM | hit rate 1% among 650,000 | AID 1508602; in the data active means activation above about 4.9%;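 further: 0% = median of compound wells and 100% = cells with positive control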
TEAD-YAP block – TEAD-YAP interaction inhibition; inhibition, % at 9.12 µM; HEK-TIYL cells, TEAD-Gal4/YAP UAS-luciferase luminescence; hit rate 1.4% among 640,000; in the data active means inhibition above about 32%;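 further: 0% = median of test compound wells and 100% = reference inhibitor wells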
Numbers without * were called inactive; · = not tested or not shown. Rows were chosen to be rich in hits. Some 3.5% of all compounds tested hit in one or more screens of this group.

SMILES | FBW7 activator | MITF inh | GPR151 ag | TEAD-YAP block
COc1cccc(-n2c(SCC(=O)N3CCCC3)nc3n[nH]c(C)c3c2=N)c1 | 0.1 | 14.6 | -0.9 | 43.2*
Fc1ccc(-c2cnc3ccc(NCc4cccs4)nn23)cc1 | 0.1 | -16.1 | 0.0 | -4.4
Cn1nccc1Nc1nc(C(=O)NCc2ccccc2)cs1 | -0.2 | 5.0 | -1.2 | -2.7
Nc1ccc(Oc2cccc(Oc3ccc(N)cc3)c2)cc1 | 0.2 | 6.3 | 0.3 | 51.9*
CC(=O)N1CCc2c(sc(NC(=O)c3ccc4c(c3)OCCO4)c2C#N)C1 | -0.1 | -5.2 | 1.5 | 39.6*
COc1ccc(C2CC(=O)C3=C(C2)NC(C)=C(C(=O)OC2CCCC2)C3c2cccc(C)c2)cc1OC (stereo unspecified) | 0.1 | -34.4 | 0.3 | 46.8*
Cc1ccc(-n2nc3ccc(N)cc3n2)c(C)c1 | 0.2 | 9.5 | 0.4 | 40.2*
Cc1cccc2cc(CN(CCO)C(=O)Nc3ccc(F)cc3)c(=O)[nH]c12 | 2.3* | 8.7 | -0.4 | 12.9
NC(=O)c1c(Cl)nsc1S(=O)(=O)Cc1ccccc1 | -0.1 | -1.1 | -2.3 | 45.5*
Cc1cc(C)nc(NC(N)=NCc2ccccc2)n1 | -0.2 | 6.7 | -0.3 | 5.0
COC(=O)Nc1cc([N+](=O)[O-])cc([N+](=O)[O-])c1Br | -0.3 | -4.4 | 4.5 | 98.7*
c1csc(-c2nc3cnccn3c2NCc2ccc3c(c2)OCO3)c1 | 0.1 | -3.2 | -1.5 | -18.2
Clc1ccc(CNc2ncnc3sccc23)cc1 | 0.0 | -2.5 | 1.1 | 52.3*
Clc1ccccc1N1CCN(Cc2ccc(Br)o2)CC1 | 0.7 | 39.7 | 0.3 | 3.4
N/C(Cc1ccc(Cl)cc1)=N\OC(=O)COc1ccc(Br)cc1 | 0.2 | -6.8 | 0.4 | -1.5
O=c1[nH]c(=S)n(Cc2ccco2)c(O)c1/C=C1\C=Nc2ccc(Br)cc21 | -1.0 | 83.8* | 0.1 | 10.7
CC(=O)Nc1ccc(OCCC[n+]2ccccc2)cc1 | 1.9* | 9.1 | -1.1 | 4.4
CC(C)(C)c1ccc2c(c1)NC(=O)CO2 | -0.2 | -13.7 | -0.4 | 35.4*
CN1C(=O)c2ccc(NC(=O)c3ccccc3Br)cc2C1=O | 2.0* | 1.6 | -1.1 | -5.1
CCOC(=O)c1csc2c1CCC/C2=N/OC(C)=O | 1.3 | 5.5 | -0.5 | 36.4*
Cc1cccc(Nc2c([N+](=O)[O-])ccc3nonc23)c1 | -0.1 | -7.9 | -1.2 | 2.9
Cc1nc2c(C)cccn2c1C(=O)NCc1ccc2c(c1)OCO2 | 0.1 | -10.7 | -0.8 | 33.5*
COc1cccc(-c2cc3nc4c(c(NCc5cccnc5)n3n2)CCC4)c1 | -0.1 | -0.8 | -0.6 | 42.2*
COc1ccc(OCC(=O)Nc2ccc(NC(=O)c3ccccc3)cc2)cc1 | 0.0 | -10.5 | 3.1 | 36.3*
O=C(c1nc2sccn2c1CNCC(c1ccccn1)N1CCOCC1)N1CCCC1 (stereo unspecified) | -0.3 | 11.4 | 1.2 | 8.6
SMILES | FBW7 activator | MITF inh | GPR151 ag | TEAD-YAP block
OCCCn1c(-c2ccc(F)cc2)csc1=Nc1ccc(F)cc1 | -0.4 | 11.1 | 0.2 | -18.9
COc1cccc(/C=N/NC(=S)Nc2cccnc2)c1 | -0.1 | -0.2 | 2.2 | -22.7
COc1cc(=O)n2c(c1C(=O)N1CCCC1)CCN(Cc1ccc(F)cc1F)CC2 | 0.0 | 0.7 | -0.6 | 0.2
CC1(C)NC(=O)N(Cc2ccc(F)cc2)C1=O | 0.1 | -2.4 | -0.5 | -6.0
CCOC(=O)c1[nH]c2c(c1C)C(=O)CC(c1cccs1)C2 (stereo unspecified) | -0.2 | 2.3 | 0.4 | 52.4*
Cc1cc(Nc2ccc3c(c2)OCO3)nc(Cl)n1 | 0.0 | 11.7 | 0.2 | -16.0
O=C(Nc1ccccc1)NN1C(=O)/C(=C\c2cccs2)SC1=S | 0.0 | -2.3 | 0.3 | -4.6
Cc1ccc(SC(C)C(=O)Nc2ccccc2C#N)cc1 (stereo unspecified) | 0.1 | -15.2 | -1.7 | -8.1
O=c1[nH]c2ccccc2n1CCCN1CCCCC1 | 0.0 | -4.7 | 0.8 | -2.4
COc1ccc(CC(=O)n2nc(N)c3cc4ccc(OC)cc4nc32)cc1 | -0.1 | 7.2 | 0.7 | 41.2*
CC(C)(C)c1ccc(-c2csc(NC(=O)c3ccc(S(=O)(=O)N4CCc5ccccc54)cc3)n2)cc1 | 0.0 | 0.2 | 0.4 | -7.1
CC(=O)Nc1ccc(OCC(=O)Nc2cccc(Oc3ccccc3)c2)cc1 | 0.0 | 5.7 | 0.1 | 35.8*
Cc1cccc(-n2ncc3c(N4CCN(c5cc(C)ccc5C)CC4)ncnc32)c1 | 0.0 | 7.0 | -1.4 | -1.0
COc1ccc(CN2C(=O)C3C(C(=O)Nc4cccc(C)c4)C4C=CC3(O4)C2C(=O)NC2CCCCC2C)cc1 (stereo unspecified) | 0.0 | -4.8 | -1.9 | 1.1
CCC(=O)NC(c1ccc(OC)cc1)c1ccc2cccnc2c1O (stereo unspecified) | -1.8 | 63.1* | 0.4 | 32.4*
Cc1nc2nc(-c3ccc(Cl)cc3Cl)nn2c(C)c1CCC(=O)O | -0.2 | 1.8 | 0.1 | 80.2*
OCCC1CCCCN1c1ccnc2c(-c3cccc(Cl)c3)cnn12 (stereo unspecified) | -0.5 | -6.6 | 0.1 | 90.2*
COc1cccc(CN2CCCCC2)c1 | -0.2 | -4.8 | -0.3 | 0.6
CCCNc1nc(Nc2ccc3ncccc3c2)ncc1C | 0.1 | 2.6 | -0.9 | -6.5
Cc1cc(C)n(-c2cc(N3CCN(S(=O)(=O)c4ccccc4)CC3)ncn2)n1 | -0.1 | -0.7 | 1.0 | 23.8
CCCNc1nc(NCCN2CCOCC2)nc2c1ncn2-c1ccsc1 | -0.2 | 6.0 | -2.3 | 33.9*
CC(C)Nc1cc(N(C)C)c2noc3c2c1C(=O)c1ccccc1-3 | -0.5 | 50.7* | 0.1 | 10.8
CCOc1ccccc1NC(=O)c1c(N)sc2c1CCCC2 | -0.1 | -22.4 | 0.0 | 14.7
CCCC(=O)NC(c1ccc(Cl)cc1Cl)c1ccc2cccnc2c1O (stereo unspecified) | -0.8 | 25.9 | -0.8 | 63.0*
COc1ccc(C(C)(C)C)cc1NC(=O)COC(=O)c1ccc([N+](=O)[O-])s1 | 0.1 | 24.5 | -1.2 | -2.0
SMILES | FBW7 activator | MITF inh | GPR151 ag | TEAD-YAP block
CC(C)OCC(O)Cn1c(N/N=C/c2ccc(N(C)C)cc2)nc2c1c(=O)[nH]c(=O)n2C (stereo unspecified) | 0.1 | 16.1 | -2.4 | 5.6
COc1ccccc1NC(=S)Nc1ccc(N2CCOCC2)cc1 | -0.1 | 17.9 | -2.2 | 33.4*
Oc1ccccc1-c1nc2cnccn2c1NCc1ccc2c(c1)OCO2 | 0.4 | -1.2 | -0.5 | 57.3*
COc1nc(NCCc2ccc(O)cc2)nc(-c2cccc(C(C)=O)c2)n1 | 0.1 | 4.7 | 0.3 | -0.6
COc1ccc(Br)cc1CN(C)CCc1ccccn1 | 0.0 | 47.2 | 0.0 | 12.5
Oc1ccc(/C=N/NC(=S)Nc2cccnc2)cc1 | 0.2 | 12.1 | -0.7 | 64.9*
COC(=O)C1=C(C)N=c2s/c(=C/c3ccccc3)c(=O)n2C1c1ccccc1Cl (stereo unspecified) | 0.9 | 0.6 | -1.9 | -0.7
CCC(C)c1ccccc1OCC(O)CN1CCCCC1 (stereo unspecified) | 0.0 | -1.7 | 0.3 | 15.6
CCc1ccc(N2C(=O)C3C4c5ccccc5C(c5ccccc54)C3C2=O)cc1 (stereo unspecified) | 0.4 | 6.8 | 0.1 | 13.8
CC(C)Oc1ccc(Br)cc1C(=O)N/N=C/c1ccc(O)cc1 | -0.1 | -3.1 | 0.2 | 2.9
CCOC(=O)c1c(NC(=O)Cc2ccccc2)sc2c1CCN(C(=O)OCC)C2 | 5.2* | -4.0 | 0.4 | 1.8
COC(=O)c1cc(S(=O)(=O)Nc2ccc(OC)c(Cl)c2)cn1C | 0.1 | 1.0 | 1.8 | 14.9
O=C(NCCN1CCOCC1)c1cnc(Br)s1 | 0.0 | -2.1 | 2.8 | 0.4

Assay outcomes deposited in PubChem BioAssay by The Scripps Research Institute Molecular Screening Center.
